We go through 40 molecules from PubChem BioAssay AID493201 (National Center for Advancing Translational Sciences (NCATS), 2011).

Results filed as inconclusive are left out. The source made the active and inactive calls. Calls come from the whole dose curve; as a rule, active = well fitted activation curve with a large enough effect; inconclusive = small, poorly fitted or top-dose-only effect; inactive = no such curve, though single readings can be large or run the other way.
Potency is the fitted concentration of half-maximal effect.

A short description of this assay: qHTS Assay for Identifying a Potential Treatment of Ataxia-Telangiectasia: Secondary assay (no NCS) hit validation. For activation: 0% is about no effect.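 Note: phosphorylated KAP1 signal as a proxy for ATM-like kinase activity.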 Conditions: A-T patient fibroblasts, AlphaLISA, no DNA damage added, 90 min; series mostly up to 76.9 µM; activation: at the top concentration. The text has this: NIH Chemical Genomics Center [NCGC]
NIH Molecular Libraries Probe Centers Network [MLPCN]
Assay Submitter (PI): Wei Zheng and Yosef Shiloh
Ataxia-telangiectasia (A-T) is a devastating and progressive disease for which, there is no cure. Although A-T is a multisystem disease, it is stereotyped characterized by its neurological symptoms such as truncal ataxia, due to cerebellar cortical degeneration of the Purkinje and granule cells. Other symptoms of A-T are telangiectasias (dilated blood vessels), primary immunodeficiency, marked sensitivity to ionizing radiation (IR), chromosomal instability and predisposition to cancer.
The underlying genetic cause of A-T is null mutations in the ATM (A-T mutated) gene. ATM is a nuclear serine/threonine kinase that functions as a master regulator of the cellular responses to double strand breaks (DSBs) in the DNA. Upon activation by DSBs, ATM phosphorylates a plethora of downstream targets, including KAP-1 on […]. KAP-1 phosphorylation occurs shortly in response to DSBs and mediates global chromatin relaxation, which facilitates DSB repair. To screen for small molecules that will compensate for the loss of ATM in cells derived from A-T patients, we monitored KAP-1 phosphorylation as a readout for ATM-like activity using an AlphaLISA assay. This secondary assay omits NCS, which creates double-stranded DNA breaks.
Step,Parameter,Value,Description
1. Cell Plating, 3 ul, 500 cells/well in OPTI-MEM, 1% FBS, 1% Pen/Strep
3. Library compounds, 23 nl, 76.7 - 0.61uM dilution series final concentration
4. Incubation, 60 min, 37C, 5% CO2, 95% humidity
6. Incubation, 30 min, 37C, 5% CO2, 95% humidity
7. Reagent, 1 ul, Premixed detection reagents and lysis buffer
8. Reagent, 1 ul, 0.6% Antifoam A
9. Incubation, 6 hr, 25C, 95% humidity
10. Readout, EnVision, EnVision plate reader. AlphaScreen 1536-well protocol
Cells were plated using medium-binding white solid-bottom tissue culture treated Kalypsys plates. Multidrop dispense of 3 uL of F2112 (hTERT immortalized A-T patient fibroblast cells). Detection reagent and lysis buffer was 3.75nM Rab-a-pKAP1 antibody bound to 75 ng/ul AlphaScreen SA donor bead, 3.75 nM Biot-M-a-KAP1 antibody bound to AlphaLISA protein A acceptor bead, 0.5x protease inhibitor cocktail and 0.25x PerkinElmer lysis buffer. EnVision protocol for 1536-well AlphaScreen read (30ms excitation, 100ms read), about 10 min/plate.
For orientation: In qHTS, concentration-response curves come from the screen itself.
Consider `Cc1cccc(NC(=O)/C(C#N)=C/c2ccc(F)cc2)n1`, for which the Potency was 1.84 µM (active).

For `COc1ccccc1N1CCN(C(=O)c2cc(=O)c3c(C)cc(C)cc3o2)CC1`, the “activation” value is -2.54% (inactive).

For the molecule `CN(C)c1ccc2nc3ccc(=[N+](C)C)cc-3sc2c1`, the Potency was 14.6 µM (active).

Take `OC1(CC#CCN2CCCCC2)c2ccccc2-c2ccccc21`: the “activation” value is -14.4% (inactive).

As for `COc1ccc(N(CCC#N)C(=O)/C(C#N)=C\c2cccs2)cc1`, the “activation” value was -4.35% (inactive).

As for `CCn1nc(C)c(/C=N/NC(=O)Cn2cncn2)c1C`, the “activation” value is 4.3% (inactive).

`CNC(=O)c1ccc(-c2sc3nc(N4CCOCC4)c4c(c3c2N)CC(C)(C)OC4)o1`: the Potency is 29.2 µM (active).

For the molecule `Cc1ccnc(NC(=O)c2ccccc2NC(=O)c2ccccc2)c1`, the “activation” value is 3.23% (inactive).

As for `O=C(N/N=C/c1ccncc1)c1ccc(COc2cccc3cccnc23)cc1`, the “activation” value is 9.57% (inactive).

In the case of `COCCCNC(=O)c1c[nH]c2ccc(S(=O)(=O)N(C)c3ccccc3C)cc2c1=O`, the “activation” value is -5.93% (inactive).

As to `COC(=O)c1ccncc1C(=O)Nc1ccc(Oc2ncc(C(F)(F)F)cc2Cl)cc1`, the “activation” value is -5.38% (inactive).

As for `CC(C)OP(=O)(OC(C)C)C(O)c1ccc(N(C)C)cc1` (stereo not given), the Potency is 9.23 µM (active).

For the molecule `Cc1ccc2c(c1)sc(=NC(=O)C1CC1)n2C`, the “activation” value was -1.08% (inactive).

On to `Cc1cc2nc3ccc(=[N+](C)C)cc-3sc2cc1N`, for which the “activation” value is -1.69% (inactive).

Turning to `Cc1cc(C)n2nc(C(=O)OCCOc3ccc(F)cc3)nc2n1`, the Potency is 58.2 µM (active).

With `O=C(c1ccc(F)cc1)c1ccc(N2CCCCC2)cc1`, the “activation” value is -6.96% (inactive).

Consider `COc1ccc(Cl)cc1NC(=O)C[n+]1cccc(C)c1`, for which the “activation” value was -2.15% (inactive).

Turning to `C(=N\Nc1ccccn1)/c1c[nH]c2ccccc12`, the “activation” value is -6.45% (inactive).

On to `Clc1cccc(CN2CCC(Cc3ccccc3)CC2)c1`, for which the “activation” value is 1.74% (inactive).

On to `Cc1ccc2c(c1)C(=O)CC(O)(C(F)(F)F)O2` (stereo not given), for which the “activation” value was -4.3% (inactive).

Regarding `CC(=O)Nc1ccc(NC(=O)CSc2nnnn2-c2ccc(F)cc2)cc1`, the “activation” value was 2.61% (inactive).

On to `O=C(O)c1ccc(/C=C/c2nc3ccccc3c(=O)[nH]2)cc1`, for which the “activation” value is 6.09% (inactive).

As to `CC(C)C1CC(CCN)(c2ccccc2)CCO1` (stereo not given), the “activation” value was -1.74% (inactive).

With `CCCCCCCCCn1ccc(=N)cc1`, the “activation” value was 22% (inactive).

In the case of `COc1ccc(-c2cc(C(F)(F)F)c(C#N)c(SCC(=O)O)n2)cc1OC`, the “activation” value was -4.24% (inactive).

As to `O=[N+]([O-])c1ccc(F)cc1F`, the Potency was 32.8 µM (active).

Regarding `COC(=O)c1ccc2[nH]c3cccc(/C(=C/c4ccccc4)c4ccccc4)c3c2c1`, the “activation” value is -4.3% (inactive).

Consider `CS(=O)(=O)c1ccc(-c2csc(-c3cccnc3)n2)cc1`, for which the “activation” value is 6.96% (inactive).

`COc1ccc(C2NC(=S)NC3=C2N2CCC3CC2)cc1` (stereo not given): the Potency is 1.16 µM (active).

Consider `CCCc1nn(C)c(C(=O)Nc2ccc(C(C)(C)C)cc2)c1Cl`, for which the “activation” value is 11.9% (inactive).

Consider `O=C(NCCCN1CCOCC1)c1ccc2c(c1)N(Cc1cccc(F)c1)C(=O)c1ccccc1S2`, for which the “activation” value is 18.3% (inactive).

Turning to `CCn1nc(C)c(CNC(=O)c2cc(COc3ccc(F)cc3Cl)on2)c1C`, the “activation” value was 12.2% (inactive).

Take `COc1ccc(-c2csc(-c3ccc(O)cc3)n2)cc1`: the “activation” value was -2.15% (inactive).

As for `CCN(CC)S(=O)(=O)c1ccc(Cl)c(NC(=O)CCCCl)c1`, the “activation” value was -1.74% (inactive).

As for `CNC(=S)N/N=C/c1ccc2c(c1)OCCO2`, the “activation” value was 75.4% (inactive).

Consider `NCC(=O)c1cccc2ccc[n+]([O-])c12`, for which the “activation” value is 0% (inactive).

As for `CNC(=O)c1ccc(-c2cc3onc(-c4ccccc4)c3c(=O)n2C)cc1`, the Potency was 18.4 µM (active).

With `COc1ccccc1NC(=O)C1CCCN(S(=O)(=O)c2ccc(-n3cnnn3)cc2)C1` (stereo not given), the “activation” value is -4.35% (inactive).

Regarding `CCC(C)NC(=O)c1cn(CCOC)c(=O)c2c1c1ccccc1n2C` (stereo not given), the “activation” value is 2.54% (inactive).

`CCc1ccc(C2c3[nH]c4ccccc4c3CCN2C(=O)c2cc[n+]([O-])cc2)cc1` (stereo not given): the “activation” value is 11.3% (inactive).
